Compound activity from PubChem.
Tgondii IFNg: blocks Toxoplasma gondii growth in the presence of IFN-gamma. Toxoplasma gondii growth in IFN-gamma-treated host cells; hits give low values. 69,000 compounds, 3.8% hits. activity change, negative = inhibition, % (no concentration beside the values); in the data active = activity change below about -70%, passing the limit was not always enough;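 also: host cells are HeLa cells infected with Toxoplasma gondii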
* = called active by the depositor; i = inactive; ! = not active in a repeat. Many of the other results were omitted from the sample, so hits are more common in it than they were.

SMILES | Tgondii IFNg
CC(=O)c1cccc(-c2ccccc2-c2nnc(C)s2)c1 | -6
CCOC(=O)C1CCN(C(=O)c2ccc(-c3csc(C4CC4)n3)cc2)CC1 | 160
Cc1cc(C)nc(N2CCC(CNC(=O)c3cc(C(C)(C)C)[nH]n3)CC2)n1 | -77*
CCc1nn(C)c(C(=O)NC(Cc2ccsc2)c2cccnc2)c1C (stereo not given) | -32
COc1cc(CN2C[C@H]3CC=CC[C@H]3C2)cc(OC)c1OC(C)C(=O)O (stereo not given in full) | 30
COc1ccc(C#Cc2ccc3c(c2)[C@H]2[C@H](CCN2C(=O)Nc2ccc(C(F)(F)F)cc2)[C@H](CO)N3C)cc1 | 7
COc1ccc(-c2nc(CN3CCCC3c3ccccn3)c(C)o2)cc1 (stereo not given) | 7
CCOC(=O)c1cccnc1-c1ccc(-c2ccn[nH]2)cc1 | 7
c1ccc(C2CCCN(c3ncnc4c3CCNC4)CC2)cc1 (stereo not given) | -79*
C1=C/COCc2cc(ccc2OCCN2CCCC2)Nc2nccc(n2)-c2cccc(c2)COC/1 | -85*
Cc1nc(CC(=O)N2CCCC2c2ccc3c(NCc4ccccc4)n[nH]c3n2)cs1 (stereo not given) | -76*
CCCCC(=O)Nc1ccc(C)cc1NC(=O)c1oc(CC)nc1C | -59
CC(C)(C)C(=O)N1CCN(c2ccc(C(F)(F)F)cn2)CC1 | -7
O=C(Cn1nnc(-c2ccccc2)n1)NCc1cc(Cl)c2c(c1)OCCCO2 | 3
O=C1NCN(c2ccccc2)C12CCN(CCCC(c1ccc(F)cc1)c1ccc(F)cc1)CC2 | -81*
CCOC(=O)c1nc(N2CCC(C(=O)OCC)CC2)c2ccccc2n1 | -6
O=C(N1CCN(c2nc3ccccc3s2)CC1)N1c2ccccc2Sc2ccccc21 | -18
Cn1cc(-c2cnc(-c3ccnn3C)nc2)cc1C(=O)NC(C)(C)C | 40
Cc1c(C(=O)CSc2nnnn2-c2ccccc2)c2ccccc2n1C | 0
Cc1ccc(-c2cc3c(=O)n(Cc4nc(-c5ccc(OC(C)C)cc5)oc4C)ccn3n2)cc1C | -72
COc1ccc(OC)c(NC(=O)c2nc(Nc3ccc(C)cc3)c3ccccc3n2)c1 | -45
COc1ccc(CN2CCOC3(COCCN(CCN(C)C)C3)C2)cc1 (stereo not given) | -3
COc1ccc(C(=O)OCC(=O)c2ccc(Cl)cc2)cc1 | 85
Nc1c(NCc2ccccc2)c(=O)c1=O | 28
CC(=O)Nc1sc2c(c1C#N)CCc1ccccc1-2 | -90*
SMILES | Tgondii IFNg
CCCCOc1cc(C(=O)NCCN(CC)CC)c2ccccc2n1 | -28
CCCC(=O)N(Cc1ccccc1)Cc1nc(N(C)C)ncc1-c1cc(C)no1 | 4
O=C(c1ccccn1)N1CCCC2(CCN(c3cncnc3)C2=O)C1 (stereo not given) | -39
COc1ccc(-c2nc(C)c(CCNC(=O)c3ccc(C)cc3)s2)cc1OC | i
NC(=O)c1sc(-c2ccsc2)cc1NC(=O)c1cccs1 | -42
COc1ccc(C(=O)N2CCN(Cc3cnc(SC)nc3)CC2)cc1 | 1
CCOc1ccccc1NC(=O)Cn1ncc2c(N3CCOCC3)ncnc21 | 110
N[C@H]1c2ccccc2[C@H]2CN(C(=O)c3cnccn3)C[C@H]21 | 39
Cc1cc(C)cc(NC(=O)CSc2nnnn2-c2ccc3c(c2)OCO3)c1 | -13
CO[C@@H]1CN(C)C(=O)c2cc(NC(=O)Nc3c(C)noc3C)ccc2OC[C@H](C)NC[C@H]1C | 207
Cc1c(-c2ccccc2)n(CC(O)CN)c2ccccc12 (stereo not given) | -48
CCN1C(=O)CCc2cc(NS(=O)(=O)Cc3ccccc3Cl)ccc21 | 52
Fc1cccc(NC(=S)Nc2ccc3ccccc3c2)c1 | -88*
CN(C)C[C@@]12COC[C@H]1CN(C(=O)C1CC(F)(F)C1)C2 | i
Cc1cc(C)n(Cc2nc(-c3ccc(NC(=O)c4cccc(F)c4)cc3)oc2C)n1 | -37
CC(=O)Nc1cccc(-c2ccc(C(=O)N3CCCC3)cn2)c1 | -2
O=c1[nH]c(=O)n([C@H]2C[C@H](O)[C@@H](CO)O2)cc1C(F)(F)F | -77*!
Cc1[nH]n(C(N)=S)c(=O)c1N=Nc1cc(-c2ccc(Br)cc2)[nH]n1 | 178
Cc1nc(-n2cnnc2)ccc1-c1ccc(C(N)=O)cc1 | -1
CC(C)(C)NC(=O)N1CCC(Nc2nccc(C(F)(F)F)n2)CC1 | -62
CC(C)[C@H]1c2ccc(F)cc2CC[C@@]1(CCN(C)CCCc1nc2ccccc2[nH]1)OC(=O)C1CC1 | -86*
Cc1cc2c(cc1-c1cncn1CCN(C)C1CCCC1)n(C)c(=O)n2C | 8
Cc1ccc(-c2nc(Cn3nnc(C(=O)Nc4cc(C)cc(C)c4)c3C)c(C)o2)cc1 | -49
CC(=O)N1CC2C[C@]2(NC(=O)c2ccc(F)cc2)C1 (stereo not given in full) | -10
COc1ccc(COc2cc3oc(=O)c4cc(C(C)O)ccc4c3cc2OC)cc1 (stereo not given) | -6
SMILES | Tgondii IFNg
O=C(Nc1cccc(C(F)(F)F)c1)N1CCC2(CC1)Nc1ccccc1-n1cccc12 | 474
CCOC(=O)CNC(=O)Nc1ccc(-c2nc(-c3cc(C)ccc3C)co2)cc1 | 32
CN(C)C(=O)CCCn1cnc(-c2ccccc2)c1-c1cc2ccccc2[nH]1 | -6
COc1ccc(-n2cccn2)c(CN2CCCCC2c2ccccn2)c1 (stereo not given) | -85*
Cc1ccc(-c2nc(Cn3nnc(C(=O)NCc4ccncc4)c3C)c(C)o2)cc1 | 72
CCN(CC)CCCC(C)Nc1c2ccc(Cl)cc2nc2ccc(OC)cc12 (stereo not given) | -72*!
